Results filed as inconclusive are left out. Active and inactive are the calls of the source. Unless noted, calls come from the whole dose curve; as a rule, active = well fitted curve in either direction with a large enough effect (not every such curve was filed as active); inconclusive = small, poorly fitted or top-dose-only effect, or another doubt; inactive = flat fitted curve, though single readings scatter.
How the values were obtained:
[1] = biological target: Glucocorticoid receptor (Homo sapiens) (UniProt P04150); assay: GR-GFP Redistribution (AID 450;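 active = compounds whose dose series gives a full or clear partial fitted curve of increased nuclear translocation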; note: potency is the fitted concentration of half-maximal effect); settings: U2OS GR-GFP nuclear translocation, laser cytometry, 2 h
[2] = biological target: Glucocorticoid receptor (Homo sapiens) (UniProt P04150); assay: GR-EFC Redistribution (AID 451; calls by dose curve; note: potency is the fitted concentration of half-maximal effect); settings: CHO-K1 GR-EFC translocation, beta-gal luminescence, 2 h
Procedure, shortened: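 Translocation of GR-ED fusion to nuclear EA restores b-gal, read by luminescence after 1 h room-temperature detection. Engineered CHO-K1 biosensor cells, 1,000/well, exposed 2 h at 37 C to titrations up to 46 uM final.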

[3] = biological target: Mitogen-activated protein kinase 10 (Mus musculus) (UniProt Q61831); assay: JNK3 AlphaScreen Assay (AID 530); settings: JNK3 lysate, c-Jun phosphorylation; series mostly up to 57.1 µM;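 note: kinase came from lysate of stimulated human HepG2 cells; signal reports phosphorylation of biotinylated GST-cJun 1-79 at Ser73 with 10 µM ATP; % is set by controls: 0 for no effect and ±100 for the full control effect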
Procedure, shortened: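 Room-temperature AlphaScreen kinase assay; pre-activated HepG2 lysate as JNK3 source, biotin-GST-cJun(1-79) substrate, 10 uM ATP, compound 15 min preincubation.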

[4] = biological target: 3',5'-cyclic-AMP phosphodiesterase 4B (Homo sapiens) (UniProt Q07343); assay: qHTS Assay for Inhibitors of PDE-IV (AID 607; active = well fitted activation curve with a large enough effect in the main read-out, with a control signal flat, not every such curve was filed as active; note: % of control where 0% means no effect); settings: HEK293 ACTOne CNG channel cells, membrane potential fluorescence; series mostly up to 22.9 µM
Procedure, shortened: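 ACTOne HEK293 cells carry a modified cAMP-gated CNG channel and express endogenous PDE4; plated 1000 cells/well, compounds up to 22.9 uM final. Membrane-potential dye fluorescence (ex 535/em 590) was read; parental cells received 10 uM forskolin + 100 uM RO 20-1724.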

[5] = biological target: Cytochrome P450 2C9 (Homo sapiens) (UniProt P11712); assay: qHTS Assay for Inhibitors and Substrates of Cytochrome P450 2C9 (AID 883; active = well fitted inhibition curve with a large enough effect; note: % is set by controls: 0 for no effect and ±100 for the full control effect; nearly all actives have a fitted effect of over 60% in size); settings: recombinant CYP2C9, luciferin-H luminescence, 60 min; series mostly up to 57.1 µM
Procedure, shortened: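 Inhibition of CYP2C9 is scored as loss of luminescence, with 57uM sulphaphenazole defining 100% inhibition. Substrate Luciferin-H is used at 100uM, equal to its KM; enzyme at 10nM in 25mM KPO4, 60 min at 37C with NADPH regeneration.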

[6] = biological target: Cytochrome P450 2D6 (Homo sapiens) (UniProt P10635); assay: qHTS Assay for Inhibitors and Substrates of Cytochrome P450 2D6 (AID 891; active = well fitted inhibition curve with a large enough effect; note: nearly all actives have a fitted effect of over 60% in size; note: potency is the fitted concentration of half-maximal effect;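 for activity change, negative = inhibition: luciferin methyl ether substrate demethylated by CYP2D6 with NADPH regeneration; % is set by controls: 0 for no effect and ±100 for the full control effect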); settings: recombinant CYP2D6, luciferin-ME EGE luminescence; series mostly up to 57.1 µM
Procedure, shortened: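 Human CYP2D6 (5 nM) with 30 uM Luciferin-ME EGE (at Km) in 100 mM KPO4, compound preincubated 10 min, then NADPH regeneration system for 60 min at room temperature. Luciferin read by luminescence; normalized to 1.43 uM quinidine.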

[7] = NFAT Signaling Pathway (AID 444); settings: Jurkat NFAT-bla M1, carbachol, beta-lactamase ratio, 5 h; at 17.2 µM (top of the series) unless noted;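 note: carbachol stimulus at about its EC50 of 1 µM final; % is set by controls: 0 for no effect and ±100 for the full control effect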
Procedure, shortened: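 Read-out: CCF4 FRET ratio (460 nm/530 nm) after 1 h RT dye loading, used for %activity and AC50 from titration series. Cells: Jurkat NFAT-β-lactamase/M1 line, treated with compound plus 1 uM carbachol for 5 h, 37 °C.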

[8] = Stat Signaling Pathway (AID 446); settings: ME-180 SIE beta-lactamase reporter, IL-6 stimulated, 5 h; series mostly up to 17.2 µM;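 note: ME-180 cervical cancer cells given 40 pM IL-6 alongside compound; SIE-controlled beta-lactamase reporter measured as 460/530 nm FRET emission ratio; % is set by controls: 0 for no effect and ±100 for the full control effect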
Procedure, shortened: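 ME-180 SIE-bla cells; overnight plating; cpd + IL-6 40 pM, 5 h, 37 C; LiveBLAzer 2.5 h RT; 460/530 nm emission ratio. Normalized to 300 pM IL-6 and 125 nM JAK inhibitor controls.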

Cytochrome P450 2D6 (Homo sapiens), sequence (P10635 whole entry, looked up): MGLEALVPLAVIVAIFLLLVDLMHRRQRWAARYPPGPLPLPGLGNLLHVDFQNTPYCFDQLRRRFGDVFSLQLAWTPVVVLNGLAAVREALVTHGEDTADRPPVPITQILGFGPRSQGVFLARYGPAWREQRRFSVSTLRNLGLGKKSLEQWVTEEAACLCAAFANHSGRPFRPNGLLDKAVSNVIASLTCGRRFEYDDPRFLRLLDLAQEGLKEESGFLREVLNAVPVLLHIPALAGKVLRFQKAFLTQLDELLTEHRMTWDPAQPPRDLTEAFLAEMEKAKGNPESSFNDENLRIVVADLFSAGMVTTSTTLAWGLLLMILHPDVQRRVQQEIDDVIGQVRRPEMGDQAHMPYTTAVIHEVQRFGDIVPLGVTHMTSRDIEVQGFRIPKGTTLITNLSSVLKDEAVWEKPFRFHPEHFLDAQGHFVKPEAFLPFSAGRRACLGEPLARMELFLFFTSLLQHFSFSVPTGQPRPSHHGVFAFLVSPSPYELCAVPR
3',5'-cyclic-AMP phosphodiesterase 4B (Homo sapiens), sequence (Q07343 whole entry, looked up): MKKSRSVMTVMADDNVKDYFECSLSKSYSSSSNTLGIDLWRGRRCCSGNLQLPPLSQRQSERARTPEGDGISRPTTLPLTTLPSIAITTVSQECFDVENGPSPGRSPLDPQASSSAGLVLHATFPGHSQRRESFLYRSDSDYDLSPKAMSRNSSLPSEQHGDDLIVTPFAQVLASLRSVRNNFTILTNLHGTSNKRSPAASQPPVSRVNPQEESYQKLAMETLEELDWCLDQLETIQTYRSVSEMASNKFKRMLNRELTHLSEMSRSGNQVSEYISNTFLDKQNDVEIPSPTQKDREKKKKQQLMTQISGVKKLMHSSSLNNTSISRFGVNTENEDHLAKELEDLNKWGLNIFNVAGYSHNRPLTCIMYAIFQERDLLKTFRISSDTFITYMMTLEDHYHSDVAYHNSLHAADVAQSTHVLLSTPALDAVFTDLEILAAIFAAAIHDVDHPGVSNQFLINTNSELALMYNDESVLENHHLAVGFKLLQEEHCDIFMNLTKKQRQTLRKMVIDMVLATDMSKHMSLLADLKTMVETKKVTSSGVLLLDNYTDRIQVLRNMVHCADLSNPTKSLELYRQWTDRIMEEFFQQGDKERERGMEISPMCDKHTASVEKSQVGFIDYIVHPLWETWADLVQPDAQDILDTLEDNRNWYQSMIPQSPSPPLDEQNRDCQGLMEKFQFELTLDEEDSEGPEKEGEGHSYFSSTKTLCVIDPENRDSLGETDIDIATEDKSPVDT
Cytochrome P450 2C9 (Homo sapiens), sequence (P11712 whole entry, looked up): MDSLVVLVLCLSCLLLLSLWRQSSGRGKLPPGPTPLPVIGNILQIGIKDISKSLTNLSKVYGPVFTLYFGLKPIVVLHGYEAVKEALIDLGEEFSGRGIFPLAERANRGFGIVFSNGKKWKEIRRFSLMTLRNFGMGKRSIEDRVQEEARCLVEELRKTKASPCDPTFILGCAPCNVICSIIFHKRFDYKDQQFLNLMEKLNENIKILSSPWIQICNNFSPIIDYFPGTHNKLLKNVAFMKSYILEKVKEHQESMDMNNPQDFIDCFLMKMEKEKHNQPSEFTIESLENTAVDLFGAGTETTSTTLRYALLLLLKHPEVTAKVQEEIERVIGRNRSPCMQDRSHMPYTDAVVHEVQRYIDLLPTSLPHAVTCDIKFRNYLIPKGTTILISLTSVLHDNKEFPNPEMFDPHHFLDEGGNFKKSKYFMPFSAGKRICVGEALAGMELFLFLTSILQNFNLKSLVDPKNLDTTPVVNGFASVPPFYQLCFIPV
Glucocorticoid receptor (Homo sapiens), sequence (P04150 whole entry, looked up, the tested form may be a part): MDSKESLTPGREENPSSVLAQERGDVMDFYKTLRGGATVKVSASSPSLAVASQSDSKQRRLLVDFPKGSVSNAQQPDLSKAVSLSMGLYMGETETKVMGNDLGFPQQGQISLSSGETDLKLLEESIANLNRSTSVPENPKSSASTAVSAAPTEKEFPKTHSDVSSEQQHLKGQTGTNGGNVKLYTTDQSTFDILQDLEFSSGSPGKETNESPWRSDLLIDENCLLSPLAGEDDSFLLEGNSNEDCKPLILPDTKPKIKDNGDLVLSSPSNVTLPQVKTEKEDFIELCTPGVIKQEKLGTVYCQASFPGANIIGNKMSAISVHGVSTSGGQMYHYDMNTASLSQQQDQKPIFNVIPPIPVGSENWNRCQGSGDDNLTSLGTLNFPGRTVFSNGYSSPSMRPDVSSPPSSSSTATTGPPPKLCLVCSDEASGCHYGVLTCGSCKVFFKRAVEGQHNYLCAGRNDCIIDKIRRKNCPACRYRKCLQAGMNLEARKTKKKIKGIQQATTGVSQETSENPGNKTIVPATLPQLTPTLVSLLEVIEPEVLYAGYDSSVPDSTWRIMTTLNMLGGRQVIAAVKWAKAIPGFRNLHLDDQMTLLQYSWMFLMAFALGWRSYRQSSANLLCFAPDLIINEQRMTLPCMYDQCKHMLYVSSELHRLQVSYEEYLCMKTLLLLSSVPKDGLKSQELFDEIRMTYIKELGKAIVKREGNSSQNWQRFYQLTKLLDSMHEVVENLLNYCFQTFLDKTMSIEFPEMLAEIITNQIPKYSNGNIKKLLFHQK

O=C1C[C@H]2OCCC=C3CN4CC[C@@]56c7ccccc7N1[C@@H]5[C@H]2[C@H]3C[C@@H]46
inactive: Potency [1] > 46 µM | Potency [2] > 46 µM | outcome [3] | outcome [4] | Potency [5] | Potency [6]

O=c1cccc2n1C[C@H]1C[C@@H]2CN(CCO)C1
inactive: Potency [1] > 46 µM | Potency [2] > 46 µM | outcome [3] | outcome [4] | Potency [5] | Potency [6]

O=C(CN1CCN(CCO)CC1)Nc1ccc(Cl)cc1C(=O)c1ccccc1
inactive: activity change, negative = inhibition [7] 5.95% | outcome [8] | Potency [1] > 20.6 µM

C[C@H]1CCCC=CC2C[C@H](O)C[C@@H]2[C@H](O)/C=C\C(=O)O1 (some centres undefined)
inactive: Potency [1] > 46 µM | Potency [2] > 46 µM | outcome [3] | outcome [4]

CC(C)(C)[C@@]1(O)C[C@@H]2OC(=O)C[C@@]23C(=O)O[C@H]2OC(=O)[C@@H](O)[C@]231
inactive: Potency [1] > 46 µM | Potency [2] > 46 µM | outcome [3] | outcome [4] | Potency [5] | Potency [6]

C[C@H]1CC[C@@H]2[C@@H](C)C(=O)O[C@H]3O[C@@]4(C)CC[C@@H]1[C@]32OO4
inactive: Potency [1] > 46 µM | Potency [2] > 46 µM | outcome [3] | outcome [4]

CC(C)(O)[C@H]1[C@H]2OC(=O)[C@@H]1[C@]1(O)C[C@H]3O[C@]34C(=O)O[C@H]2[C@]14C
inactive: Potency [1] > 46 µM | Potency [2] > 46 µM | outcome [3] | outcome [4]

OC[C@H]1CCCN2CCCC[C@@H]12
inactive: Potency [1] > 46 µM | Potency [2] > 46 µM | outcome [3] | outcome [4] | Potency [5] | Potency [6]

CCOc1ccc(-n2c(O)c(C=Nc3ccc(N(CC)CC)cc3)c(=O)[nH]c2=O)cc1
inactive: outcome [8] | Potency [1] > 20.6 µM

O=c1ccc2cc(O[C@@H]3O[C@@H](CO)[C@@H](O)[C@@H](O)[C@H]3O)c(O)cc2o1
inactive: Potency [1] > 46 µM | Potency [2] > 46 µM | outcome [3] | outcome [4]

CCOc1ccccc1-n1c(O)c(C=Nc2c(C)n(C)n(-c3ccccc3)c2=O)c(=O)[nH]c1=O
inactive: outcome [8] | Potency [1] > 20.6 µM

CN1CCC(OC(=O)C2c3ccccc3Oc3ccccc32)CC1
inactive: outcome [8] | Potency [1] > 20.6 µM

CC[C@H]1[C@@H]2C[C@@H]3[C@@H]4N(C)c5ccccc5[C@@]45C[C@@H]([C@H]2[C@@H]5O)N3[C@@H]1O
active: Potency [6] 3.16 µM
inactive: Potency [1] > 46 µM | Potency [2] > 46 µM | outcome [3] | Potency [5]

Oc1cc2c(cc1O)[C@H]1c3ccccc3CN[C@H]1CC2
inactive: Potency [1] > 46 µM | Potency [2] > 46 µM | outcome [4]

C[C@@H]1CCC/C=C\[C@H]2C[C@H](O)C[C@@H]2[C@H](O)/C=C\C(=O)O1
inactive: Potency [1] > 46 µM | Potency [2] > 46 µM | outcome [3] | outcome [4] | Potency [5] | Potency [6]

COC[C@H]1OC(=O)c2coc3c2[C@@]1(C)C1=C(C3=O)[C@H]2CCC(=O)[C@@]2(C)C[C@H]1OC(C)=O
active: Potency [1] 0.838 µM
inactive: Potency [2] > 46 µM | outcome [3] | outcome [4]

CN1CC=C2C(C#N)=C(N)C(C#N)(C#N)C(c3ccncc3)C2C1 (centres undefined)
inactive: outcome [8] | Potency [1] > 20.6 µM

OC(Cc1ccccc1)(c1ccccc1)C1CN2CCC1CC2 (centres undefined)
inactive: outcome [8] | Potency [1] > 20.6 µM
active: activity change, negative = inhibition [7] -83.4%

COC1=C[C@H]2[C@@H]3Cc4ccc(OC)c(O)c4[C@@]2(CCN3C)CC1=O
inactive: Potency [1] > 46 µM | Potency [2] > 46 µM | outcome [3] | outcome [4] | Potency [5]

Cc1c(N=Cc2c(O)n(CCc3ccc(F)cc3)c(=O)[nH]c2=O)c(=O)n(-c2ccccc2)n1C
inactive: outcome [8] | Potency [1] > 20.6 µM

COc1cc2c(cc1OC)-c1c(OC)c(OC)c(CO)c3c1[C@H](C2)N(C)CC3
inactive: Potency [1] > 46 µM | Potency [2] > 46 µM | outcome [3] | outcome [4] | Potency [5] | Potency [6]

C[C@]12Cc3cn4c(nc3C=C1CC[C@H]1[C@@H]2CC[C@@]2(C)[C@H]1CC[C@@]2(O)C#N)nc1ccccc14
inactive: Potency [1] > 46 µM | Potency [2] > 46 µM | outcome [3] | outcome [4]

C[C@@]12CCC[C@](C)(C(=O)O)[C@@H]1CCc1ccc(O)cc12
inactive: Potency [1] > 46 µM | Potency [2] > 46 µM | outcome [3] | Potency [5] | Potency [6]

From PubChem BioAssay (NCATS)
